Experimental data taken from PubChem BioAssay (NCATS).
Inconclusive results are not listed. Active and inactive are the calls of the source. Unless noted, the call rests on the fitted dose curve; in most records, active means well fitted curve in the direction sought with a large enough effect; inconclusive means small, poorly fitted or top-dose-only effect, or another doubt; inactive means no such curve, though single readings can be large; an effect the other way counts as inactive or inconclusive.

Experiments:
[1] = Cell Viability - Jurkat (AID 426;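 active means dose-dependent loss of cell ATP signal giving a full or clear fitted curve, ranked by lower potency value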; further: potency means the concentration at half of the fitted maximal effect); settings: qHTS
Method in brief: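 Jurkat (clone E6-1, human T-cell leukemia) cells, 5000/well in complete medium, were exposed to compound for 40 hr at 37 °C. Viability was read as intracellular ATP by CellTiter-Glo luminescence; AC50 came from Hill fits of concentration-response data.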

[2] = Cell Viability - Hek293 (AID 427;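 active means compounds whose dose-response curve shows a full or clear partial loss of cell viability, called from curve shape rather than a numeric limit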;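 further: potency means the concentration at half of the fitted maximal effect; cells exposed to compound for 40 hours at 37 °C before reading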); settings: qHTS
Method in brief: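 qHTS, human embryonic kidney (adenovirus-transformed) cells; 40 hr cpd, 37 °C; CellTiter-Glo ATP luminescence. Norm: DMSO = 0, 100 uM tamoxifen = 100% inhibition. Hill-fit AC50.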

[3] = Cell Viability - HepG2 (AID 433; calls by dose curve;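 further: potency means the concentration at half of the fitted maximal effect; potency for ATP loss meaning cytotoxicity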); settings: qHTS
Method in brief: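 Read-out is luciferase-based quantitation of cellular ATP as a measure of viable HepG2 cells after 40 h treatment at 37 °C. Signal decrease is scaled between DMSO-only and 100 uM tamoxifen controls, with AC50 fitted by the Hill equation.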

[4] = Cell Viability - MRC5 (AID 434; calls by dose curve;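 further: potency means the concentration at half of the fitted maximal effect; potency reflects cytotoxicity seen as loss of intracellular ATP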); settings: MRC5 lung fibroblast viability, qHTS
Method in brief: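 MRC5 normal human lung fibroblasts (1500/well) were treated with compounds for 40 hr at 37 °C in complete medium, and viable cells were measured as intracellular ATP by CellTiter-Glo luminescence. AC50 came from Hill fits, normalized to DMSO and 100 uM tamoxifen.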

[5] = Cell Viability - SK-N-SH (AID 435; calls by dose curve;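 further: potency means the concentration at half of the fitted maximal effect; compound exposure lasted 40 h at 37 °C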); settings: SK-N-SH neuroblastoma cell viability qHTS
Method in brief: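 Luminescent ATP signal served as the viability read-out after 40 hours of compound treatment of human neuroblastoma SK-N-SH cells. Concentration-response data, scaled between DMSO and 100 uM tamoxifen, gave AC50 values by standard Hill modeling.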

[6] = target: Mitogen-activated protein kinase 10 (Mus musculus) (UniProt Q61831); assay: JNK3 AlphaScreen Assay (AID 530; active means well fitted curve in either direction with a large enough effect, not every such curve was filed as active;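 further: kinase came from lysate of stimulated human HepG2 cells; signal reports phosphorylation of biotinylated GST-cJun 1-79 at Ser73 with 10 µM ATP; on the % scale 0 is the no-effect control and ±100 the full control effect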)
Method in brief: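 JNK3 came from HepG2 lysates pre-activated with IL-1beta and TNF-alpha and phosphorylated biotinylated GST-cJun (1-79) at 10 uM ATP, pH 7.6, room temperature. Compounds were titrated. AlphaScreen signal used anti-phospho-cJun (Ser73) antibody.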

[7] = Cell Viability - N2a (AID 540); settings: N2a mouse neuroblastoma cell viability; activity change, negative = cytotoxicity: at 92.2 µM (top of the series);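 further: plate controls were DMSO alone for no effect and tamoxifen control for full effect; nearly all actives have a fitted effect of over 45% in size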
Method in brief: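 Mouse neuroblastoma N2a cells (1500/well) were preincubated 5 hr at 37 °C, then exposed to compounds for 40 hr at 37 °C in complete medium. Viability was read as intracellular ATP by CellTiter-Glo luminescence; AC50 from Hill fits.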

[8] = Cell Viability - NIH 3T3 (AID 541); settings: NIH 3T3 cell viability, qHTS; activity change, negative = cytotoxicity: at 92.2 µM (top of the series);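 further: plate controls were DMSO alone for no effect and tamoxifen positive control for full effect; nearly all actives have a fitted effect of over 25% in size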
Method in brief: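 NIH 3T3 mouse embryo fibroblasts (1000 cells/well) were plated in complete medium and treated with compound for 40 hr at 37 °C. Viability was read as intracellular ATP by CellTiter-Glo luminescence; AC50 values came from Hill-equation fits of concentration-response data.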

[9] = Cell Viability - HUV-EC-C (AID 542); further: on the % scale 0 is the no-effect control and ±100 the full control effect; nearly all actives have a fitted effect of over 35% in size
Method in brief: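 HUV-EC-C normal human vascular endothelial cells, 1000 cells/well, pre-incubated 5 hr at 37 °C, then exposed to compounds for 40 hr at 37 °C in complete medium. Viability measured as intracellular ATP by CellTiter-Glo luminescence; AC50 from Hill fits.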

[10] = Cell Viability - H-4-II-E (AID 543); further: on the % scale 0 is the no-effect control and ±100 the full control effect; nearly all actives have a fitted effect of over 35% in size
Method in brief: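 Rat hepatoma H-4-II-E cells (1500/well) were plated, incubated 5 hr at 37 °C, then exposed to compounds for 40 hr at 37 °C. Cellular ATP was read by CellTiter-Glo luminescence; AC50 came from Hill-equation fits of concentration-response data.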

[11] = Cell Viability - SH-SY5Y (AID 544); further: nearly all actives have a fitted effect of over 55% in size
Method in brief: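 Human neuroblastoma SH-SY5Y cells (1500/well) in complete medium were exposed to compounds for 40 hr at 37 °C; intracellular ATP was then quantified by CellTiter-Glo luminescence after 20 min at room temperature. AC50 came from Hill-equation concentration-response fits.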

[12] = Cell Viability - Renal Proximal Tubule (AID 545); settings: renal proximal tubule cells viability, primary cells of rat origin; at 91.7 µM (top of the series); further: nearly all actives have a fitted effect of over 40% in size
Method in brief: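 Luminescent ATP signal (CellTiter-Glo) served as the viability read-out after 40 hr compound exposure of freshly isolated rat proximal tubule cells at 37 °C. Concentration-dependent ATP loss was fitted with the Hill equation to give AC50.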

[13] = Cell Viability - Mesenchymal (AID 546); settings: mesenchymal cells viability, qHTS; activity change, negative = cytotoxicity: at 91.7 µM (top of the series);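 further: cells exposed to compound for 40 hours before reading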
Method in brief: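 Normal human renal glomerulus-derived kidney mesenchymal cells, 1000 per well in complete medium, were treated with compounds for 40 hr at 37 °C. Viability was read as intracellular ATP by CellTiter-Glo luminescence; AC50 values came from Hill-equation fits of qHTS concentration-response data.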

[14] = Cellular Toxicity (caspase-3) HepG2 (AID 654);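 further: cells exposed to compound for 16 hours before reading; 0% = DMSO alone and 100% = caspase signal from 100 µM tamoxifen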
Method in brief: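 HepG2 cells (1500/well) in complete medium were treated with compounds for 16 hr at 37 °C. Caspase-3/7 activity was then read as luminescence from peptide-aminoluciferin cleavage. AC50 came from Hill fits, normalized to DMSO and 100 uM tamoxifen.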

[15] = Cellular Toxicity (caspase-3) Jurkat (AID 655); settings: Jurkat caspase-3 activation, luminescence, DMSO = 0%, tamoxifen = 100%; at 92.2 µM (top of the series);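 further: cells exposed to compound for 16 h at 37 °C before reading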
Method in brief: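 5000 Jurkat cells/well; compound 16 hr, 37 °C; Caspase-Glo 3/7 added, 20 min RT; luminescence read. Norm: DMSO = 0%, tamoxifen 100 uM = 100%. AC50, Hill model.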

[16] = Cellular Toxicity (caspase-3) HUV-EC-C (AID 656)
Method in brief: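 qHTS; HUV-EC-C, 1000 cells/well; 5 hr settle, 16 hr cmpd, 37°C; Caspase-Glo 3/7, 20 min RT; luminescence. Norm: DMSO = 0%, tamoxifen 100 uM = 100%. Hill-fit AC50.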

[17] = Cellular Toxicity (caspase-3) SHSY5Y (AID 657)
Method in brief: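 qHTS, SH-SY5Y, 1500 cells/well, 5 h pre-incubation 37 °C; compound 16 h 37 °C; Caspase-Glo 3/7 1 h RT; luminescence. Norm.: DMSO = 0, 10 uM staurosporine = 100%. Hill fit → AC50.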

[18] = Cellular Toxicity (caspase-3) BJ (AID 658);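 further: 0% = DMSO basal and 100% = 10 µM staurosporine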
Method in brief: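 Luminescent aminoluciferin-substrate cleavage reports caspase 3/7 activity in normal human BJ fibroblasts after 16 hr compound exposure at 37 °C. Normalized to DMSO (basal) and 10 uM staurosporine (100%); AC50 from Hill fit of concentration-response.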

[19] = Cellular Toxicity (caspase-3) MRC-5 (AID 659);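 further: 0% = DMSO basal and 100% = 10 µM staurosporine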
Method in brief: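 Luminescence from caspase-cleaved aminoluciferin substrate (Caspase-Glo 3/7, 1 hr RT) reports caspase 3/7 activity in MRC-5 lung fibroblasts after 16 hr compound exposure. Normalized to DMSO basal and 10 uM staurosporine as 100%; AC50 from Hill fits.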

[20] = Cellular Toxicity (caspase-3) Mesangial (AID 660);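 further: cells exposed to compound for 16 h before the caspase read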
Method in brief: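 Human renal glomerular mesangial cells (1000/well) were treated with compounds for 16 h at 37 °C in complete medium, then caspase 3/7 activity was read by Caspase-Glo luminescence. Data were normalized to DMSO and 100 uM tamoxifen; AC50 from Hill fits.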

[21] = Cellular Toxicity (caspase-3) SK-N-SH (AID 661);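 further: 0% = DMSO basal and 100% = 10 µM staurosporine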
Method in brief: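 SK-N-SH human neuroblastoma cells (1500/well) were treated with compounds for 16 hr at 37 °C in complete medium; caspase 3/7 activity was read by Caspase-Glo luminescence. AC50 came from Hill fits of data normalized to DMSO and 10 uM staurosporine.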

[22] = Cellular Toxicity (caspase-3) H-4-II-E (AID 663); settings: Potency: caspase-3 activation;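 further: cells exposed to compound for 16 hr before readout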
Method in brief: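 Luminescence from caspase-cleaved aminoluciferin substrate, read 20 min after reagent addition, reports caspase 3/7 activation in rat H-4-II-E cells after 16 hr compound exposure. Normalized to DMSO (basal) and 100 uM tamoxifen (100%); AC50 from Hill fits.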

[23] = Cellular Toxicity (caspase-3) Hek293 (AID 664);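 further: cells exposed to compound for 16 h at 37 °C before readout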
Method in brief: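 HEK293 cells were exposed to compounds in complete medium for 16 hr at 37 °C, then caspase-3/7 activity was read by Caspase-Glo 3/7 luminescence after 20 min at room temperature. Data normalized to DMSO and 100 uM tamoxifen; AC50 from Hill fits.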

[24] = Cellular Toxicity (caspase-3) NIH 3T3 (AID 666);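 further: 0% = DMSO basal and 100% = 100 µM tamoxifen stimulation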
Method in brief: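 Mouse NIH 3T3 fibroblasts (1000 cells/well) were treated with compound for 16 hr at 37°C in complete medium; caspase-3/7 activity was read by Caspase-Glo luminescence. Normalized to DMSO and 100 uM tamoxifen; AC50 from Hill fits.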

[25] = Cellular Toxicity (caspase-3) Renal Proximal Tubule (AID 667);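 further: cells exposed to compound for 16 hours at 37 °C before detection; 0% = DMSO basal and 100% = 10 µM staurosporine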
Method in brief: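 AC50 derived by standard Hill fit of concentration-response data, normalized between DMSO basal and 10 uM staurosporine as 100% stimulation. Cells: primary rat kidney proximal tubule, 16 h treatment at 37 °C.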

[26] = Cell Viability - LYMP2-001 (AID 921);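 further: 0% = DMSO only and full inhibition = tetraoctylammonium bromide control wells; nearly all actives have a fitted effect of over 70% in size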
Method in brief: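 Steps: seed 2500 lymphoblastoid cells/well; 5 hr, 37 C; add compound; 24 hr, 37 C; CellTiter-Glo reagent, 30 min room temperature; read luminescence. Concentration-response modeled by Hill equation for AC50.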

[27] = MultiTox-Fluor Cytotoxicity Assay - LYMP1-001 - Dead Cells (AID 946)
Method in brief: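 Seed 2500 LYMP1-001 cells/well, incubate 5 hr at 37 C; add compound, 16 hr at 37 C; add MultiTox-Fluor reagent, 60 min RT; read dead-cell fluorescence Ex/Em=485/520. Normalize to DMSO and 15 uM tetraoctylammonium bromide.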

[28] = MultiTox-Fluor Cytotoxicity Assay - LYMP1-001 - Live Cells (AID 947);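 further: 0% = DMSO only and full inhibition = tetraoctylammonium bromide control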
[29] = Cell Viability - LYMP1-002 - Assay at 16 hr (AID 948);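 further: 0% = DMSO alone and full effect = 92 µM tetraoctylammonium bromide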
Method in brief: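 Seed 2500 LYMP1-002 cells per well in complete medium and hold 5 hr at 37 C. Add compound across a concentration series and incubate 16 hr at 37 C. Add CellTiter-Glo, wait 30 min at room temperature, read luminescence.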

[30] = MultiTox-Fluor Cytotoxicity Assay - LYMP1-002 - Live Cells (AID 955); further: on the % scale 0 is the no-effect control and ±100 the full control effect
Method in brief: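 Human lymphoblastoid LYMP1-002 cells, 2500/well in complete medium, rested 5 hr at 37 C, then exposed to compounds for 16 hr at 37 C. Live-cell protease cleavage of GF-AFC read by fluorescence (Ex/Em 405/510) after 60 min at room temperature; AC50 from Hill fits.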

[31] = MultiTox-Fluor Cytotoxicity Assay - LYMP1-003 - Dead Cells (AID 961); further: nearly all actives have a fitted effect of over 70% in size
Method in brief: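 LYMP1-003 lymphoblastoid, 2500 cells/well, 5 hr settle then 16 hr cpd at 37 C; MultiTox-Fluor reagent 60 min RT; Ex/Em 485/520 dead-cell signal; norm. DMSO = 0%, 15 uM tetraoctylammonium bromide = 100%; Hill AC50.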

[32] = MultiTox-Fluor Cytotoxicity Assay - LYMP1-003 - Live Cells (AID 962);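 further: 0% = DMSO only and full loss = 92 µM tetraoctylammonium bromide; cytotoxic hits lower the live-cell protease signal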
Method in brief: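 LYMP1-003 human lymphoblastoid cells (2500/well) in complete medium were preincubated 5 hr at 37 C, then exposed to compounds for 16 hr at 37 C. Live-cell protease cleavage of GF-AFC read by fluorescence (Ex/Em 405/510); AC50 from Hill fits.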

[33] = Cell Viability - LYMP1-003 - Assay at 24 hr (AID 963);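 further: plate controls were DMSO only for no effect and tetraoctylammonium bromide positive control for full effect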
Method in brief: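 Human lymphoblastoid LYMP1-003 cells (2500/well) were rested 5 hr at 37 C, then exposed to compounds in complete medium for 24 hr at 37 C. Cellular ATP was quantified by CellTiter-Glo luminescence, and AC50 values came from Hill fits of concentration-response data.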

[34] = Cell Viability - LYMP1-003 - Assay at 40 hr (AID 964); further: on the % scale 0 is the no-effect control and ±100 the full control effect; nearly all actives have a fitted effect of over 60% in size
Method in brief: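 Human lymphoblastoid LYMP1-003 cells, 2500/well in complete medium, rested 5 hr at 37 C, then exposed to compounds for 40 hr at 37 C. Viability read as intracellular ATP by CellTiter-Glo luminescence; AC50 from Hill fits of concentration-response data.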

[35] = Cell Viability - LYMP2-003 (AID 965);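 further: cells exposed to compounds for 24 h before reading; 0% = DMSO only and full effect = 92 µM tetraoctylammonium bromide; nearly all actives have a fitted effect of over 50% in size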
Method in brief: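 Seed 2500 lymphoblastoid cells/well; incubate 5 hr, 37 C; add compounds; incubate 24 hr, 37 C; add CellTiter-Glo, 30 min RT; read luminescence. AC50 from Hill fit.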

[36] = Cell Viability - LYMP2-004 (AID 966);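 further: plate controls were DMSO only for no effect and tetraoctylammonium bromide control for full effect; nearly all actives have a fitted effect of over 65% in size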
Method in brief: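 Human lymphoblastoid cells (2500/well) in complete medium were treated with compounds for 24 hr at 37 C, then intracellular ATP was measured by CellTiter-Glo luminescence. AC50 values came from Hill-equation fits of concentration-response data.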

[37] = Cell Viability - LYMP2-005 (AID 967);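 further: plate controls were DMSO only for no effect and 92 µM tetraoctylammonium bromide control for full effect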
Method in brief: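 Acute cytotoxicity is scored as a concentration-dependent drop in intracellular ATP in human lymphoblastoid LYMP2-005 cells after 24 h compound treatment. ATP is quantified by luciferase luminescence, and AC50 is derived by Hill-equation modelling.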

[38] = Cell Viability - LYMP2-009 (AID 968);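 further: 0% = DMSO alone and the full-kill end = tetraoctylammonium bromide at 92 µM; nearly all actives have a fitted effect of over 55% in size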
[39] = Cell Viability - LYMP2-011 (AID 969);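 further: 0% = DMSO only and full inhibition = 92 µM tetraoctylammonium bromide; nearly all actives have a fitted effect of over 60% in size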
Method in brief: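 Human lymphoblastoid cells (2500/well) were plated in complete medium, preincubated 5 hr at 37 C, then exposed to compounds for 24 hr at 37 C. Intracellular ATP was read by CellTiter-Glo luminescence, and AC50 came from Hill-equation concentration-response fits.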

C[C@H](CCC(=O)O)[C@H]1CC[C@H]2[C@@H]3CC[C@@H]4C[C@H](O)CC[C@]4(C)[C@H]3CC[C@]12C
inactive: Potency [1] > 92 µM | Potency [2] > 92 µM | Potency [3] > 92 µM | Potency [4] > 92 µM | Potency [5] > 92 µM | Potency [6] | activity change, negative = cytotoxicity [7] 2.31% | Potency [8] | outcome [9] | Potency [10] | Potency [11] | activity change, negative = cytotoxicity [12] -4.96% | activity change, negative = cytotoxicity [13] 15.4% | outcome [14] | caspase-3 activation [15] -0.354% | outcome [16] | outcome [17] | outcome [18] | outcome [19] | outcome [20] | outcome [21] | Potency [22] | outcome [23] | outcome [24] | outcome [25] | Potency [26] | Potency [27] | Potency [28] | Potency [29] | Potency [30] | Potency [31] | Potency [32] | Potency [33] | Potency [34] | Potency [35] | Potency [36] | Potency [37] | Potency [38] | Potency [39]
